# From the supplement of paper PMC10849652
# Of roughly 8,800 targets only a part is listed; those with a hit were picked by preference. About 0.5% of all pairs of compound and target were hits. Values without a mark were called inactive.
# Experiments:
# Assay in all cases: log2 fold change, soluble protein after heating vs DMSO (PISA); higher = thermal stabilisation; K562 lysate, 10 uM; active = over 0.2 and 3.5 SD of the protein, either way, in both replicates (recomputed)
# [1] = compound: CS(=O)(=O)CCNCc1ccc(-c2ccc3ncnc(Nc4ccc(OCc5cccc(F)c5)c(Cl)c4)c3c2)o1 [lapatinib]
# Method in brief: (§1)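 A 30 min treatment with 10 μM compound was applied to crude K562 extract at 1 mg/mL protein in PBS pH 7.4 with 1 mM MgCl2. Heating for 3 min spanned 48°C-58°C, after which aliquots were pooled, adjusted to 0.5% NP-40 at 4°C and spun at 21,000xg for 90 min. TMTpro 16plex LC-MS/MS of the supernatant, with channel sums equalised, gave values recorded as log-two fold change in thermal stability against solvent controls, from duplicates.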
# [2] = compound: CS(=O)(=O)N1CCN(Cc2cc3nc(-c4cccc5[nH]ncc45)nc(N4CCOCC4)c3s2)CC1 [pictilisib]
# Method in brief: as §1
# [3] = compound: C[C@@H](Oc1cc(-c2cnn(C3CCNCC3)c2)cnc1N)c1c(Cl)ccc(F)c1Cl [crizotinib]
# Method in brief: as §1
# [4] = compound: C[C@H](C1=CC=C(C=C1)C(=O)NC2=C3C=CNC3=NC=C2)N
# Method in brief: as §1
# [5] = compound: C[C@H](Nc1ncnc2nc[nH]c12)c1cc2cccc(Cl)c2c(=O)n1-c1ccccc1 [duvelisib]
# Method in brief: as §1
# [6] = compound: Cc1cc(Nc2cc(CN3CCOCC3)c3nc(C)c(Cc4ccc(Cl)cc4F)n3n2)n[nH]1 [gandotinib]
# Method in brief: as §1
# [7] = compound: Cc1cc(Nc2cc(N3CCN(C)CC3)nc(Sc3ccc(NC(=O)C4CC4)cc3)n2)n[nH]1 [tozasertib]
# Method in brief: as §1
# [8] = compound: Cc1ccc(-n2nc(C(C)(C)C)cc2NC(=O)Nc2ccc(OCCN3CCOCC3)c3ccccc23)cc1 [doramapimod]
# Method in brief: as §1
# [9] = compound: Cc1ccc(NC(=O)c2ccc(CN3CC[C@H](N(C)C)C3)c(C(F)(F)F)c2)cc1Nc1nccc(-c2cncnc2)n1 [bafetinib]
# Method in brief: as §1
# [10] = compound: Cc1cccc(CC(=O)N2CCc3c2ccc(-c2cn(C)c4ncnc(N)c24)c3F)n1
# Method in brief: as §1
# Sequence of UniProt Q9NPR9 (Q9NPR9 whole entry, looked up): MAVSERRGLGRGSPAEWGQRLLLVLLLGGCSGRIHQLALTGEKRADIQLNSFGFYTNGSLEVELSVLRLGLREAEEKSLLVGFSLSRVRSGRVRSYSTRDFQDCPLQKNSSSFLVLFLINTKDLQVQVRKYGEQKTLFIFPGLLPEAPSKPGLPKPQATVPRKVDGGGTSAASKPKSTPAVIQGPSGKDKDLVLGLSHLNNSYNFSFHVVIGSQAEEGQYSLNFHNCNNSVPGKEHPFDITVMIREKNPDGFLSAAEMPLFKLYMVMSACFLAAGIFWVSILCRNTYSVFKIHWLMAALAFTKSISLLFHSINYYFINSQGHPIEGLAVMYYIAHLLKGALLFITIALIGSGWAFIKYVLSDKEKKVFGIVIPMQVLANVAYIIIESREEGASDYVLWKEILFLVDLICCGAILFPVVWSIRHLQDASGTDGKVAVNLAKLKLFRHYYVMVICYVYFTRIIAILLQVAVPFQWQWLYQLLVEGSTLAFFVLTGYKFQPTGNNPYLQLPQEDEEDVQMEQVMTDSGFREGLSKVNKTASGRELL
# Sequence of UniProt Q9NWZ3 (Q9NWZ3 whole entry, looked up): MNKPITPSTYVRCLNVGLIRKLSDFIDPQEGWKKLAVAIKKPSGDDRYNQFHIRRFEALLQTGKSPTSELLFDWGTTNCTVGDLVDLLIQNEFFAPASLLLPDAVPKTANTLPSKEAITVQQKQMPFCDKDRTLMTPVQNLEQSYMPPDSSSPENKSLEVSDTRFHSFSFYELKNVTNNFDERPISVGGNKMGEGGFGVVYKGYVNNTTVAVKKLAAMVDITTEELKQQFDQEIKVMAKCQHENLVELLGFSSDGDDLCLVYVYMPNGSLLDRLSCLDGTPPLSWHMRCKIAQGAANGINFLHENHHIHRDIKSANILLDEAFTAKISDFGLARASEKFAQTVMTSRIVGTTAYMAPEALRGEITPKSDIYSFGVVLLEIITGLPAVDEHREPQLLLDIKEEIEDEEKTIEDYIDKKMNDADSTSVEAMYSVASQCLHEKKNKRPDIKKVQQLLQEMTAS
# Sequence of UniProt P15104 (P15104 whole entry, looked up): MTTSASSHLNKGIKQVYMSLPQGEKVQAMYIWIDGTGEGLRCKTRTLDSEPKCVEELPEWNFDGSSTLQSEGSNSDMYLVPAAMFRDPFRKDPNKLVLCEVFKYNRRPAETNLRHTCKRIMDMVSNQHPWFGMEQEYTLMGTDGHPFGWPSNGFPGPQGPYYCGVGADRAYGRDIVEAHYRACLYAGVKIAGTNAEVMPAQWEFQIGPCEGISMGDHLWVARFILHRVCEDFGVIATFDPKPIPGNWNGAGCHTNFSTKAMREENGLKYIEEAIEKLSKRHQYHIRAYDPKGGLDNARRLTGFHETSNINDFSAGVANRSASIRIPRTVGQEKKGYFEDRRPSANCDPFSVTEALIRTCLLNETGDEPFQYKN
# Sequence of UniProt Q01628 (Q01628 whole entry, looked up): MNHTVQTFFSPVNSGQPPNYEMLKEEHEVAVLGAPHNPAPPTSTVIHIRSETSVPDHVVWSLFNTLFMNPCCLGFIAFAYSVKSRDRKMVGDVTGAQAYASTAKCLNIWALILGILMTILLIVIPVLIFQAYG
# Sequence of UniProt Q9H6D7 (Q9H6D7 whole entry, looked up): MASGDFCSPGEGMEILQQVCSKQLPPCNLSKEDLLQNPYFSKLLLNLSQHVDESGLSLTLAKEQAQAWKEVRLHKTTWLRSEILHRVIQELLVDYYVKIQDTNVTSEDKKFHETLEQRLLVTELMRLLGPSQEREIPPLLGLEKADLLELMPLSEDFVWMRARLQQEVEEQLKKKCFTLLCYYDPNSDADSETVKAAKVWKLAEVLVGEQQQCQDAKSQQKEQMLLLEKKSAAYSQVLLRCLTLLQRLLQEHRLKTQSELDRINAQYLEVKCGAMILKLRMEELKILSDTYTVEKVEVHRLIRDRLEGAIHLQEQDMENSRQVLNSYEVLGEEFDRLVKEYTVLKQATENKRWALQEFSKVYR
# Sequence of UniProt Q96EW2 (Q96EW2 whole entry, looked up): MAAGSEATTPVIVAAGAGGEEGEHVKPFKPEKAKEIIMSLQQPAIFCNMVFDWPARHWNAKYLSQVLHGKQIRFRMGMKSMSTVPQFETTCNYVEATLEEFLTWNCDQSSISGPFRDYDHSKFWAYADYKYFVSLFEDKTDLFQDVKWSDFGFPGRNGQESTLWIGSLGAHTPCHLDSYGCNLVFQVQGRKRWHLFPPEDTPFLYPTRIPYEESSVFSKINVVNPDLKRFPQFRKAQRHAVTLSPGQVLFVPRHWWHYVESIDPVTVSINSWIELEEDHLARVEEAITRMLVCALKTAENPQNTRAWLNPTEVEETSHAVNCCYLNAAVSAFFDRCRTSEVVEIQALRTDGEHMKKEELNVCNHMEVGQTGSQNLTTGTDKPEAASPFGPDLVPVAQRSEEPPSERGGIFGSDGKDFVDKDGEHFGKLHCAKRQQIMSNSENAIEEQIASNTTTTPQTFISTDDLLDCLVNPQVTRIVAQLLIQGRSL
# Sequence of UniProt Q6ICG6 (Q6ICG6 whole entry, looked up): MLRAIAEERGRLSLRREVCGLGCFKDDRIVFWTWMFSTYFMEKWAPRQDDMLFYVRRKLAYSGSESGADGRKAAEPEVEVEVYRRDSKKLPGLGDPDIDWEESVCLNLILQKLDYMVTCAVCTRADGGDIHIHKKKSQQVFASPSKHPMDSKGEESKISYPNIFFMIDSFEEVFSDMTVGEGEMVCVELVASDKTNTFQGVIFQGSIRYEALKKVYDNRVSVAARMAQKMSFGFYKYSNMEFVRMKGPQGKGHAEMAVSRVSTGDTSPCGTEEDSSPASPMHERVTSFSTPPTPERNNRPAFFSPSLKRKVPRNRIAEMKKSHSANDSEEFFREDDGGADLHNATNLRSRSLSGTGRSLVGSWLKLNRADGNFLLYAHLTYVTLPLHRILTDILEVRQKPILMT
# Sequence of UniProt Q96SY0 (Q96SY0 whole entry, looked up): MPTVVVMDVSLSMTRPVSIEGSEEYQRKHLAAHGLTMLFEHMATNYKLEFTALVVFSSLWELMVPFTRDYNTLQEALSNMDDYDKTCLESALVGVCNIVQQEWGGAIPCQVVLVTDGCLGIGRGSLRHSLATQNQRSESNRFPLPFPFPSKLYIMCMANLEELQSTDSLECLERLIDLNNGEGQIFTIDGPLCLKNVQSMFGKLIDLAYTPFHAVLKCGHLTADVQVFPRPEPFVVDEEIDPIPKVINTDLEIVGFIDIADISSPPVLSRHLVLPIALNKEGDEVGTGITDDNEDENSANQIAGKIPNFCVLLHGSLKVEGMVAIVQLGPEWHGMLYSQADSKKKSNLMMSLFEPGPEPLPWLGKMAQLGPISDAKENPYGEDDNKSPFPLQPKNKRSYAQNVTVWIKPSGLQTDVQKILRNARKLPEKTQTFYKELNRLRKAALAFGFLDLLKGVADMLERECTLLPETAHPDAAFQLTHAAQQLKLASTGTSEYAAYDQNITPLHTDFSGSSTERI
# Sequence of UniProt Q9BUE6 (Q9BUE6 whole entry, looked up): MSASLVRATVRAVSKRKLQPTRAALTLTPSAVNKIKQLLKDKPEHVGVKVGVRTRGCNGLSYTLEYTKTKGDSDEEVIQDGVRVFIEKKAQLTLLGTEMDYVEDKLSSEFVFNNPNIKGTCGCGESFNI
# Sequence of UniProt P15260 (P15260 whole entry, looked up): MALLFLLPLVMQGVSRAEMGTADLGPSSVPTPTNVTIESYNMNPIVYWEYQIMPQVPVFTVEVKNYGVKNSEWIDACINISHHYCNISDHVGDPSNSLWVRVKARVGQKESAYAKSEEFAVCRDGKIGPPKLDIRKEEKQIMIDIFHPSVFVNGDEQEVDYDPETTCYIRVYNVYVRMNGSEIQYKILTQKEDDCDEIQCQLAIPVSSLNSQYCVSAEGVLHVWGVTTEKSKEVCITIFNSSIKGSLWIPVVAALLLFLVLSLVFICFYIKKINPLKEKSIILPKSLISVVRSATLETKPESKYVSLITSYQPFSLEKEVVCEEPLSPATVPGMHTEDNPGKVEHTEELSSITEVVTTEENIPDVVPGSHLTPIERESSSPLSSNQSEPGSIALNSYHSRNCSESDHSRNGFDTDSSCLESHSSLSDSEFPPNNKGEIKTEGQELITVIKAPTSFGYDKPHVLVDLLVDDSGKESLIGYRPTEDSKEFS
# Sequence of UniProt P49448 (P49448 whole entry, looked up): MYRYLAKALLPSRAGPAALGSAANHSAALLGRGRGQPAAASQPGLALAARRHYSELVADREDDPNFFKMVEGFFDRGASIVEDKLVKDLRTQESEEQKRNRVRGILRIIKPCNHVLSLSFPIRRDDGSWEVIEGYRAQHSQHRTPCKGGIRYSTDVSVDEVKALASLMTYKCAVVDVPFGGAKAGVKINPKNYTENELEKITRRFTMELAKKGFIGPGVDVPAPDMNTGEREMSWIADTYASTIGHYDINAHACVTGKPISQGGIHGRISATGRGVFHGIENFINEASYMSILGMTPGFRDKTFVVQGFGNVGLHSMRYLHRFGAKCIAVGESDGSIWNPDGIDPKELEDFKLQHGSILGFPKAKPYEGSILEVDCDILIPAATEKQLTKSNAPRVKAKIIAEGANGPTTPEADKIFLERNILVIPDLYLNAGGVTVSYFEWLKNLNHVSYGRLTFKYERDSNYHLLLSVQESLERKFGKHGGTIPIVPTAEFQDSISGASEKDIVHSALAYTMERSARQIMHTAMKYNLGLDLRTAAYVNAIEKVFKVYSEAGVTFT
# Sequence of UniProt P52655 (P52655 whole entry, looked up): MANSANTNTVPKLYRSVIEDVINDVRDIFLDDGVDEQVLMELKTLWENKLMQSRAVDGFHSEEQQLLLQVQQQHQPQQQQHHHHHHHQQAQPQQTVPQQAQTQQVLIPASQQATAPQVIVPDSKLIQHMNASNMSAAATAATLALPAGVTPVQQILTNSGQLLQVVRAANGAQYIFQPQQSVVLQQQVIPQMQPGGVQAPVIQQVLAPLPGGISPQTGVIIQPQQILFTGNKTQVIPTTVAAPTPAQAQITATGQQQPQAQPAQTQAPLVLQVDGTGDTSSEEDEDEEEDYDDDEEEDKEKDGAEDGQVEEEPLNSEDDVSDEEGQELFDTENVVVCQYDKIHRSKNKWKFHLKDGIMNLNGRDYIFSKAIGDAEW
Target,log2 fold change [1],log2 fold change [2],log2 fold change [3],log2 fold change [4],log2 fold change [5],log2 fold change [6],log2 fold change [7],log2 fold change [8],log2 fold change [9],log2 fold change [10]
HSPBAP1 (UniProt Q96EW2),-0.074,-0.014,-0.111,-0.076,0.022,0.15,-0.025,0.125,0.052,-0.141
IFITM3 (UniProt Q01628),-0.123,-0.067,-0.089,-0.103,-0.005,0.035,-0.153,-0.034,0.09,-0.022
INTS14 (UniProt Q96SY0),0,0.016,0.005,0.038,0.012,-0.035,-0.011,-0.012,0.009,-0.027
HDAC3 (UniProt E7ESJ6),-0.073,,,,,,,,,
IRAK4 (UniProt Q9NWZ3),-0.021,-0.018,0.175,0.012,0.026,-0.082,0,0.011,-0.013,0.012
HSPA8 (UniProt E9PN89),0.046,0.05,-0.31,-0.706 (active),0.004,0.169,0.074,0.314,-0.021,0.299
KIAA0930 isoform 2 (UniProt Q6ICG6),-0.068,0.016,-0.067,-0.121,-0.037,0.055,-0.015,0.055,-0.051,0.191
ISCA1 isoform 2 (UniProt Q9BUE6),0.054,-0.08,-0.011,0.343 (active),0.012,-0.132,-0.004,0.011,0.067,-0.223
GPR108 (UniProt Q9NPR9),0.022,0.03,-0.01,-0.121,-0.043,0.237 (active),0.024,0.04,0.044,-0.043
GLUL (UniProt P15104),0.04,0.015,0.066,0.213 (active),0.019,-0.093,-0.026,0.014,0.013,-0.147
HSPA8 (UniProt E9PK54),-0.067,-0.013,0.051,-0.025,0.004,0.058,0.067,0.011,0.026,0.046
HEATR6 (UniProt Q6AI08),-0.014,-0.033,-0.112,-0.037,0.084,0.003,-0.003,-0.011,0.054,0.045
GTF2A1 (UniProt P52655),0.034,0.011,0.055,0.327 (active),0.009,-0.141,0.064,0.028,0.026,-0.111
GLUD2 (UniProt P49448),-0.009,0.144,-0.097,-0.004,0.001,0.099,0.03,-0.028,0.049,0.024
HAUS4 (UniProt Q9H6D7),0.021,-0.02,-0.083,-0.063,-0.031,-0.009,0.042,0.043,0.003,0.099
IFNGR1 (UniProt P15260),-0.076,0.153,-0.008,-0.497,0.196,0.263,-0.001,-0.034,-0.144,0.378
